Our source for the outcome values is PubChem BioAssay (EPA / NIEHS).

The structures appear in SMILES notation. Results filed as inconclusive are left out. Activity calls are given as the source filed them. How the source made its calls: active means hit-call score of the fitted dose curve at least 0.9, where 1 is the maximum; inconclusive means response in the unintended direction; inactive means score below 0.9.

Sequence of Androgen receptor (Homo sapiens) (P10275 whole entry, looked up, the tested form may be a part): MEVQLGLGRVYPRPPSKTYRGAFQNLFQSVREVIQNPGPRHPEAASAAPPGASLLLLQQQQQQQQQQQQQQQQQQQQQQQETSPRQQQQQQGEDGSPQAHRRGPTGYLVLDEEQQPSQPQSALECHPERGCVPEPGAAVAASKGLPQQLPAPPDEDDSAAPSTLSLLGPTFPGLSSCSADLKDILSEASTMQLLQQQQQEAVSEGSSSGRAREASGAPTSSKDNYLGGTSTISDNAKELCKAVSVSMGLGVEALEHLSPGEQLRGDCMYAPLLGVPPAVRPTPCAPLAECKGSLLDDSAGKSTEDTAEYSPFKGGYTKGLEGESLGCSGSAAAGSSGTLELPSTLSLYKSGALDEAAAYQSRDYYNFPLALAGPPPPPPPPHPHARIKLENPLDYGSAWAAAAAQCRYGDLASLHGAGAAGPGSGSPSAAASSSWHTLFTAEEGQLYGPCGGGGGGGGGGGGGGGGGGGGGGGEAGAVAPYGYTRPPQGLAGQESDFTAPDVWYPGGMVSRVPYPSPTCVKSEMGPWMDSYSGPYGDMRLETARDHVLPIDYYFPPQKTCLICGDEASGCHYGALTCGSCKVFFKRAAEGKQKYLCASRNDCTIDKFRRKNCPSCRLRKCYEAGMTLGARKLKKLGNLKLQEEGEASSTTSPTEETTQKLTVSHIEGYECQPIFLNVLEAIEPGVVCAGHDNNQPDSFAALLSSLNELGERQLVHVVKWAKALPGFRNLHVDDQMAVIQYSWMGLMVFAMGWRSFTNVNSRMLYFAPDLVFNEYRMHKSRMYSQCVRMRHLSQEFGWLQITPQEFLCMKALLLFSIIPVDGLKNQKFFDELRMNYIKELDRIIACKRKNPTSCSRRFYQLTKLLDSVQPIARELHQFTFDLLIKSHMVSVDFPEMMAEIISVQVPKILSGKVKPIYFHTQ

The target in the test is Androgen receptor (Homo sapiens) (UniProt P10275). Briefly: ATG_AR_TRANS: Attagene TRANS-FACTORIAL HepG2 Assay for human Androgen Receptor (AR) (AID 2282973). The settings on record: HepG2 Attagene TRANS-FACTORIAL AR reporter transcription. The method in brief:
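HepG2 cells transiently transfected with AR-Gal4 chimera and GAL4-UAS reporter units; chemical exposure 24 h. Reporter mRNA quantified by RT-PCR with fluorescent labelling and capillary electrophoresis; gain-of-signal fitted against DMSO.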
Turning to `O=c1cccc[nH]1`, the result was inactive.

On to `NC(C(F)(F)F)C(F)(F)F`, for which the compound was called inactive.

As for `C=C(C)C(=O)OCCOc1ccccc1`, the compound was called inactive.

Take `C=CC(=O)OCC(CO)(COCC(COC(=O)C=C)(COC(=O)C=C)COC(=O)C=C)COC(=O)C=C`: the call was inactive.

On to `O=C1CCCCC1`, for which the compound was called inactive.

Consider `CCCCCCCCCCCCCCCCCC[N+](C)(C)Cc1ccccc1`, for which the result was inactive.

With `CC(=O)c1ccc(S(=O)(=O)NC(=O)NC2CCCCC2)cc1`, the outcome was inactive.

Regarding `CCCCNc1ccc(NCCCC)c2c1C(=O)c1ccccc1C2=O`, the compound was classed as inactive.

For the compound `C[Si](O[Si](C)(C)C)O[Si](C)(C)C`, the compound was classed as inactive.

Take `CCOC(OCC)C(=O)c1ccccc1`: the compound was called inactive.

Take `O=C[C@H](O)[C@H](O)[C@H](O)CO`: the result was inactive.

As to `C=C(C)[C@H]1CC=C(C)C(=O)C1`, the compound was classed as inactive.

Turning to `O=S(=O)(O)c1ccc(Nc2nc(Nc3ccc(C=Cc4ccc(Nc5nc(Nc6ccc(S(=O)(=O)O)cc6)nc(N(CCO)CCO)n5)cc4S(=O)(=O)O)c(S(=O)(=O)O)c3)nc(N(CCO)CCO)n2)cc1`, the result was inactive.

Turning to `NC(=O)C(F)(F)C(F)(F)C(F)(F)C(F)(F)F`, the compound was called inactive.

Regarding `C[C@H]1O[C@@H](O[C@H]2[C@@H](O)C[C@H](O[C@H]3[C@@H](O)C[C@H](O[C@H]4CC[C@@]5(C)[C@H](CC[C@@H]6[C@@H]5C[C@@H](O)[C@]5(C)[C@@H](C7=CC(=O)OC7)CC[C@]65O)C4)O[C@@H]3C)O[C@@H]2C)C[C@H](O)[C@@H]1O`, the result was inactive.

On to `CC(=O)OC1CCCCC1`, for which the result was inactive.

As for `COCCOCCC[Si](C)(O[Si](C)(C)C)O[Si](C)(C)C`, the call was inactive.

As for `CCCCCCOC(=O)c1ccc(O)cc1`, the result was inactive.

Regarding `Nc1cc(Cl)c(-c2cc(Cl)c(N)cc2Cl)cc1Cl`, the outcome was inactive.

As for `Cc1cnccn1`, the compound was called inactive.

As for `O=C1C=CC(=O)N1c1ccccc1`, the compound was called inactive.

For the compound `C=CC/C=C/C/C=C/C/C=C/C`, the outcome was inactive.

In the case of `O=S(=O)(O)C(F)(F)C(F)(F)C(F)(F)C(F)(F)C(F)(F)C(F)(F)C(F)(F)C(F)(F)C(F)(F)C(F)(F)F`, the outcome was inactive.

As to `O=C(O)C=C(C(F)(F)F)C(F)(F)F`, the call was inactive.

`NCC(F)(F)C(F)(F)C(F)(F)C(F)(F)C(F)(F)C(F)(F)C(F)(F)C(F)(F)F`: the compound was called inactive.

Turning to `NS(=O)(=O)C(F)(F)C(F)(F)C(F)(F)C(F)(F)C(F)(F)C(F)(F)F`, the result was inactive.

Take `COCC(C)N` (stereo not given): the compound was called inactive.

Consider `CCc1cccc(CC)c1NC(=O)C(=O)O`, for which the call was inactive.

For the compound `C[Si](Cl)(Cl)CCC(F)(F)C(F)(F)C(F)(F)C(F)(F)C(F)(F)C(F)(F)F`, the compound was called inactive.

As to `O=CN1CCOCC1`, the compound was called inactive.

Consider `CCCCC1CCC(O)CC1` (stereo not given), for which the outcome was inactive.

In the case of `COc1ccc(C)cc1N`, the compound was classed as inactive.

For `Cc1cccc(C(=O)O)c1`, the outcome was inactive.

As for `Cc1cc(O)c(C(C)(C)C)cc1C(C)(C)C`, the compound was classed as inactive.

Regarding `CCOc1nc(F)cc2nc(S(=O)(=O)Nc3c(Cl)cccc3C(=O)OC)nn12`, the result was inactive.

In the case of `CC1=Nc2ccc3ccccc3c2C1(C)C`, the compound was classed as inactive.

For the compound `COC(=O)c1cccnc1`, the compound was classed as inactive.

In the case of `O=C1CCC(=O)N1`, the result was inactive.

For `CC(O)COc1ccccc1` (stereo not given), the compound was classed as inactive.

As to `CCN(CC)c1ccc2c(c1)Oc1cc(N(CC)CC)ccc1C21OC(=O)c2ccccc21`, the call was inactive.
